Our source for the binding signal values is paper PMC5700166.

Assay in all cases: protein-binding microarray (PBM); PBM: ~300 nM protein, 6 mM HEPES pH 7.8, 80 mM KCl, 0.5 mM EDTA, 0.5 mM EGTA, 6% glycerol, 35 ng/ul poly-dIdC, 1% milk, 1 h, room temperature; Ap Aiptasia and Nv Nematostella (sea anemones) / Co Capsaspora / Aq Amphimedon (sponge) / Dm Drosophila / Hu human; RHD is the Rel homology domain; high values mean tight binding
Holding throughout (conditions): dsDNA, one strand shown

One assay deals with T1, GST-Ap-NF-kB RHD (Exaiptasia pallida (Aiptasia), UniProt A0A913YAJ5 2-422).
T1 sequence: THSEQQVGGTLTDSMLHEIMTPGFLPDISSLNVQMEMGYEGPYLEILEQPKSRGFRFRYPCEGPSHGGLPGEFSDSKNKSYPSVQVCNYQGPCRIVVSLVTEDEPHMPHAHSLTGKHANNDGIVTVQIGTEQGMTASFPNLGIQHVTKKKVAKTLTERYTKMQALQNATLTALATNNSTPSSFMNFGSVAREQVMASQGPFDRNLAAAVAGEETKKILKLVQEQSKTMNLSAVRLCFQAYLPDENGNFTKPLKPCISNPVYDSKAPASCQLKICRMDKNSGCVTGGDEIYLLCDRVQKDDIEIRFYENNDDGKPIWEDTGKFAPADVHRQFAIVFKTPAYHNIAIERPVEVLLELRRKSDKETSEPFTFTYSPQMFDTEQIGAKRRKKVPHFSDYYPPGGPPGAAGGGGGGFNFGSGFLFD

Assay [1] concerns the target T2, GST-Nv-NF-kB (Cys allele) (Nematostella vectensis, UniProt E5G601 2-411).
T2 sequence: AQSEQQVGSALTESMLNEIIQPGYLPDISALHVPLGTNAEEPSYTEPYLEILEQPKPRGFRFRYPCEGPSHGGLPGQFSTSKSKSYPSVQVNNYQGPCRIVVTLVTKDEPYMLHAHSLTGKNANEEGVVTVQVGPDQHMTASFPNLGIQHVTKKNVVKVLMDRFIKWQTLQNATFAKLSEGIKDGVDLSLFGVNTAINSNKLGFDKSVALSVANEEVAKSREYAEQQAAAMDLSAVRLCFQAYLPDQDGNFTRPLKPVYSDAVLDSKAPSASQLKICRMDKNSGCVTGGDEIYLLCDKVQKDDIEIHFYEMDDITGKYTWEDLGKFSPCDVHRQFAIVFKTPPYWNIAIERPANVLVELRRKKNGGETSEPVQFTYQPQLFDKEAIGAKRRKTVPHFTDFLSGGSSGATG

For another assay, the target named is T3, GST-Co-NF-kB (Capsaspora owczarzaki, UniProt F1ARL5 200-546).
T3 sequence: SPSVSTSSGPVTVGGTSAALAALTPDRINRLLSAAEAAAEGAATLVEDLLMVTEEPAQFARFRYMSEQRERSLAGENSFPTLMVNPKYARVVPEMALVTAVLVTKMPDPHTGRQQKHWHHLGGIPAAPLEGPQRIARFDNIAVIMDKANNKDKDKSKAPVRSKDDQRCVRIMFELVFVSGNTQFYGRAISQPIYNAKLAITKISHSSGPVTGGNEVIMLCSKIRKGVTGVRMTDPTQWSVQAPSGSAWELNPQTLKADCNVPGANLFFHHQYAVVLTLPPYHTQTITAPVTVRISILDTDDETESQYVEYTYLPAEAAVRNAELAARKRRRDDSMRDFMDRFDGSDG

The next assay has as its target T4, GST-Dm-Relish (Drosophila melanogaster, UniProt Q94527 99-473).
T4 sequence: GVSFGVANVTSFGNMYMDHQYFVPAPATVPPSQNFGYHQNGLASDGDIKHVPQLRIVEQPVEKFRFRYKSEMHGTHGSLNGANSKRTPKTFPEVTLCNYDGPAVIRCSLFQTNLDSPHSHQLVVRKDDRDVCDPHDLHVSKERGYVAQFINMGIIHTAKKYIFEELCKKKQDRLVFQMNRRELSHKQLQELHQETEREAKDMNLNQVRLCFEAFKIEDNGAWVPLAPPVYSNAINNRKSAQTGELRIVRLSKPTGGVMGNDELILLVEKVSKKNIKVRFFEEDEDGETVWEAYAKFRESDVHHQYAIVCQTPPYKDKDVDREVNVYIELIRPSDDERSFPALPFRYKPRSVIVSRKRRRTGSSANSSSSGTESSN

In another assay the target is T5, GST-Aq-NF-kB (Amphimedon queenslandica, UniProt A9Y5G7 2-389).
T5 sequence: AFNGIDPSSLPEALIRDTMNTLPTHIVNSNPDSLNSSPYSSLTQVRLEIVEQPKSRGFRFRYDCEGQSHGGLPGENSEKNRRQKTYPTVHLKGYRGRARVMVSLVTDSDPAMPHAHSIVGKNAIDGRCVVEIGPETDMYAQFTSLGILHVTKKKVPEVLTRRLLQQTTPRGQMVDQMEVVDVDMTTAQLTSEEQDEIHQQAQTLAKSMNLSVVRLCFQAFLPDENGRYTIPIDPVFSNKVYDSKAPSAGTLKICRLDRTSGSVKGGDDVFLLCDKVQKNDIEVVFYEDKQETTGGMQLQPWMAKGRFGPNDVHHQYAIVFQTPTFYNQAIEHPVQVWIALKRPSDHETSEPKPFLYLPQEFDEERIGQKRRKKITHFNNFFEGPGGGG

As to “CCGATTAACATCAATAAATACCCTGATGTTAATCGGGTCTTGATTCGCTTGACGCTGCTG”, the binding signal came to 3.73 z-score with GST-Ap-NF-kB RHD; 5.36 z-score in assay [1]; 2.51 z-score in the assay with GST-Co-NF-kB; 4.58 z-score with GST-Dm-Relish; 4.69 z-score in the assay with GST-Aq-NF-kB.
Taken in the same sequence, the figures for “CCGATTAACATCAAAGGAATCCCTGATGTTAATCGGGTCTTGATTCGCTTGACGCTGCTG” were 3.02 z-score, 2.14 z-score, 1.06 z-score, 7.59 z-score and 2.92 z-score.
With “CCGATTAACATCAGAATTCCCACTGATGTTAATCGGGTCTTGATTCGCTTGACGCTGCTG”, the binding signal was found to be 2.58 z-score with GST-Ap-NF-kB RHD; 4.12 z-score in assay [1]; 2.92 z-score with GST-Co-NF-kB; 4.09 z-score in the assay with GST-Dm-Relish; 3.19 z-score in the assay with GST-Aq-NF-kB.
As to “CCGATTAACATCAGGGATCTACCTGATGTTAATCGGGTCTTGATTCGCTTGACGCTGCTG”, the binding signal in the assay with GST-Ap-NF-kB RHD is 3.06 z-score; in assay [1], 2.58 z-score; with GST-Dm-Relish, 7.65 z-score; with GST-Aq-NF-kB, 4.74 z-score.
As to “CCGATTAACATCACGGGGTTGCCTGATGTTAATCGGGTCTTGATTCGCTTGACGCTGCTG”, the binding signal is 1.46 z-score with GST-Ap-NF-kB RHD; 1.02 z-score in assay [1]; 1.38 z-score in the assay with GST-Co-NF-kB; 2.5 z-score in the assay with GST-Dm-Relish; 2.2 z-score with GST-Aq-NF-kB.
As to “CCGATTAACATCATAATTCCCAATGATGTTAATCGGGTCTTGATTCGCTTGACGCTGCTG”, the binding signal in the assay with GST-Ap-NF-kB RHD was found to be 1.92 z-score; in assay [1], 3.54 z-score; in the assay with GST-Co-NF-kB, 2.94 z-score; with GST-Dm-Relish, 2.22 z-score; with GST-Aq-NF-kB, 2.84 z-score.
For the sequence “CCGATTAACATCACCCCTCCCCGTGATGTTAATCGGGTCTTGATTCGCTTGACGCTGCTG”, the binding signal with GST-Ap-NF-kB RHD stood at 5.01 z-score; in assay [1], 3.48 z-score; in the assay with GST-Co-NF-kB it was 4.15 z-score; with GST-Dm-Relish, 3.47 z-score; with GST-Aq-NF-kB, 3.26 z-score.
For “CCGATTAACATCAGGAATTCACCTGATGTTAATCGGGTCTTGATTCGCTTGACGCTGCTG”, the binding signal with GST-Ap-NF-kB RHD is 1.52 z-score; in assay [1], 3.06 z-score; with GST-Dm-Relish, 6.05 z-score; in the assay with GST-Aq-NF-kB, 4.83 z-score.
For “CCGATTAACATCACATACTCCCCTGATGTTAATCGGGTCTTGATTCGCTTGACGCTGCTG”, the binding signal in the assay with GST-Ap-NF-kB RHD was 4.4 z-score; in assay [1], 3.45 z-score; in the assay with GST-Co-NF-kB, 3.69 z-score; with GST-Dm-Relish, 1.57 z-score; with GST-Aq-NF-kB, 3.42 z-score.
Taken in the same sequence, the figures for “CCGATTAACATCAGGCACCCCCCTGATGTTAATCGGGTCTTGATTCGCTTGACGCTGCTG” were 5.14 z-score, 3.21 z-score, 2.79 z-score, 5.16 z-score and 4.88 z-score.
On to “CCGATTAACATCACTTTTTCCCATGATGTTAATCGGGTCTTGATTCGCTTGACGCTGCTG”, for which the binding signal with GST-Ap-NF-kB RHD was determined as 2.03 z-score; in assay [1], 3.6 z-score; with GST-Co-NF-kB it was 4.08 z-score; in the assay with GST-Dm-Relish it was 1.51 z-score; with GST-Aq-NF-kB it was 1.99 z-score.
Take “CCGATTAACATCACGGGTTTTTCTGATGTTAATCGGGTCTTGATTCGCTTGACGCTGCTG”: the binding signal stood at 3.7 z-score in the assay with GST-Ap-NF-kB RHD, 3.76 z-score in assay [1], 5.07 z-score with GST-Dm-Relish and 4.7 z-score with GST-Aq-NF-kB.
Consider “CCGATTAACATCAGGAAAATACCTGATGTTAATCGGGTCTTGATTCGCTTGACGCTGCTG”, for which the binding signal in the assay with GST-Ap-NF-kB RHD is 1.22 z-score; in assay [1], 2.3 z-score; with GST-Dm-Relish it was 4.66 z-score; with GST-Aq-NF-kB, 4.29 z-score.
As for “CCGATTAACATCACGGAAAACCCTGATGTTAATCGGGTCTTGATTCGCTTGACGCTGCTG”, the binding signal in the assay with GST-Ap-NF-kB RHD was 2.23 z-score; in assay [1] it was 2.07 z-score; in the assay with GST-Dm-Relish, 3.69 z-score; with GST-Aq-NF-kB it was 4.81 z-score.
